Experimental data from PubChem BioAssay AID1347416 (National Center for Advancing Translational Sciences (NCATS), 2020).
In all, about 4,100 compounds went through this assay and about 1,600 (39%) were called active. Roughly 25% stayed inconclusive and do not appear here. Some of the results follow. A number with no mark means an inactive call. Calls come from the whole dose curve; as a rule, active = well fitted inhibition curve with a large enough effect; inconclusive = small, poorly fitted or top-dose-only effect; inactive = no such curve, though single readings can be large or run the other way.

Test: qHTS Validation assay for Inhibitors of Plasmodium falciparum Dd2 growth in vitro; note: nearly all actives have a fitted effect of over 70% in size
Conditions: P. falciparum Dd2 in RBCs, SYBR Green growth, 72 h; series mostly up to 28.7 µM; activity change, negative = inhibition: at the top concentration
How it was run: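 P. falciparum Dd2-infected red blood cells (2.5% hematocrit, 0.3% parasitemia) grown 72 h at 37 °C under 5% O2 with compounds in a titration, 29 uM to 0.5 nM final. Growth read as SYBR Green-1 fluorescence after ~16 h lysis; artesunate 300 nM as positive control.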
% is set by controls: 0 for no effect and ±100 for the full control effect; potency is the fitted concentration of half-maximal effect.

| SMILES | activity change, negative = inhibition | Potency |
| --- | --- | --- |
| C=CCc1c(C)[nH]c2ccc(C)cc2c1=O | 4.14% | – |
| CCN(c1ccccc1)S(=O)(=O)c1c(-c2ccc(C)cc2)csc1C(=O)OC | -3.17% | – |
| C#Cc1ccc(C(=O)Nc2ccc(N3CCC(C)CC3)c(C(N)=O)c2)cc1 | – | 6.68 µM (active) |
| Oc1ccc(-c2nc(C3CC3)nc3c2CCN(CC2CCCCC2)CC3)cc1 | – | 4.73 µM (active) |
| CN(CC1(C)CCOCC1)C(=O)c1ccoc1 | 15.7% | – |
| Cc1cn2nc(C(=O)Nc3ccc4c(c3)OCCO4)cc2c(N2CCCC2)n1 | 0% | – |
| Cc1ccc(-n2nc3c(c2NC(=O)C(C)C)CS(=O)(=O)C3)c(C)c1 | 26.2% | – |
| O=C1NCN(c2ccccc2)C12CCN(CCCC(c1ccc(F)cc1)c1ccc(F)cc1)CC2 | – | 5.31 µM (active) |
| CNCC(=O)N1CCC2(CC1)CN(CCOc1ccccc1)C(=O)O2 | 40.8% | – |
| Cc1ccc(S(=O)(=O)NC(=O)Nc2ccc(N(C)C)cc2)cc1 | – | 1.33 µM (active) |
| CCC(C)NC(=O)c1cc2c(Cl)nc3ccc(C)cc3c2s1 (stereo not given) | -5.46% | – |
| COc1ccc(CN(C)C2CCc3nn(C)c(=O)n3CC2)cc1Cn1cccn1 (stereo not given) | 12.6% | – |
| CCCCC(O)(c1ccc(F)cc1)C(CN1CCOCC1)c1ccc(Cl)cc1 (stereo not given) | – | 5.96 µM (active) |
| COCCN1C(=O)CS(=O)(=O)C12CCN(C(=O)C1(c3ccccc3)CC1)CC2 | 1.25% | – |
| O=C(N[C@H]1CO[C@H]2[C@@H]1OC[C@@H]2n1cc(-c2ccccc2)nn1)c1ccc(C(F)(F)F)cc1 | 30.8% | – |
| Cc1ccccc1-n1c(=O)/c(=C\c2ccco2)s/c1=C(/C#N)C(=O)Nc1ccccc1 | – | 5.31 µM (active) |
| CN1CCN(c2cc(=O)c3ccnc(N4CCOCC4)c3o2)CC1 | 0% [at 43.1 µM] | – |
| CCOC(=O)c1c(CSC(=N)N)n(-c2ccc(C)cc2)c2cc(Br)c(OC(C)=O)cc12 | – | 5.96 µM (active) |
| CCC1Oc2ccc(NC(=O)COC)cc2CN(Cc2ccc(F)cc2)C1=O (stereo not given) | -29.7% | – |
| Cc1ccc(CNC(=O)NCCc2ncc(C)n2Cc2ccc(F)cc2)cc1 | -63.1% | – |
| COc1ccc(-c2ccc3ncc(Nc4ccncc4)n3n2)cc1OC | – | 4.85 µM (active) |
| Oc1c(C(Nc2ccccn2)c2ccccc2F)ccc2cccnc12 (stereo not given) | – | 9.44 µM (active) |
| CCCNC(=O)N1CCC(N2C(=O)[C@H](OCCOC)[C@@H]2c2ccncc2)CC1 | 4.94% | – |
| COC(=O)c1cc(NC(=O)CC2C(=O)OCCN2Cc2ccccc2)cc(C(=O)OC)c1 (stereo not given) | 18.7% | – |
| COc1cc2nc(Nc3ccc(C)c(Cl)c3)nc(N)c2cc1OC | – | 2.11 µM (active) |

| SMILES | activity change, negative = inhibition | Potency |
| --- | --- | --- |
| CCN(CC)CCCNC(=O)c1ccc2c(c1)N(Cc1c(F)cccc1Cl)C(=O)c1ccccc1S2 | – | 0.944 µM (active) |
| Cc1cn(-c2cc(C(=O)Nc3ccc(C)c(NC(=O)C(=O)c4c[nH]c5ccccc45)c3)cc(C(F)(F)F)c2)cn1 | – | 2.11 µM (active) |
| O=C1NCc2ccccc2CC12CCCN(Cc1ccccc1)C2 (stereo not given) | -10.1% | – |
| CN(C)C[C@@H]1CN(Cc2ccccc2)C[C@H]1NC(=O)c1ccncn1 | -1.84% | – |
| N=c1c2c(n(Cc3ccc(F)cc3)c3c1CCC3)CCCC2 | – | 2.99 µM (active) |
| CCOC(=O)c1cccc(NC(=O)CSc2cc(=O)n(C)c3ccccc23)c1 | 9.12% | – |
| Cc1cc(C)c(CNC(=O)c2cc(-c3ccnn3C)cc3c2OCCN3C(C)C)c(=O)[nH]1 | – | 15.3 µM (active) |
| COc1cccc(CC(=O)N2CCCn3nc(C)c(-c4ccccc4OCc4ccccc4)c32)c1 | – | 9.44 µM (active) |
| CCc1ccc(NC(=O)C(=O)NCC(c2ccc3c(c2)OCO3)N2CCOCC2)cc1 (stereo not given) | 0% | – |
| Cc1ccc(NC(=O)CCSc2nc(-c3ccco3)cc(C(F)(F)F)n2)cc1F | -6.22% | – |
| O=C(N/N=C/c1ccccn1)c1ccccc1 | -1.81% | – |
| Cc1cc(N(C)Cc2ccccc2)nc2cc(O)ccc12 | – | 2.37 µM (active) |
| CC(C)(C)N1C(=O)c2ccc(C(=O)Nc3ccc(-c4nc5ccccc5[nH]4)cc3)cc2C1=O | – | 6.68 µM (active) |
| O=S(=O)(Nc1cc2nc3ccccc3nc2n1Cc1ccccc1)c1ccc(Cl)cc1 | – | 1.19 µM (active) |
| Cc1ccc(NC(=O)CSc2n[nH]c(-c3ccccn3)n2)cc1 | -0.44% | – |
| Cc1ccc(-c2cc(C(F)F)n3ncc(C(=O)N4CCCCC4c4cccnc4)c3n2)cc1 (stereo not given) | – | 2.37 µM (active) |
| Cc1cc(OCCn2cc(C(=O)c3ccco3)c3ccccc32)ccc1Cl | – | 5.31 µM (active) |
| O=C(Nc1ccc(Cl)cc1)c1nc2c(o1)CCN(Cc1ccc(F)cc1F)CC2 | -4.48% [at 43.1 µM] | – |
| Cn1c2c(c(=O)n(C)c1=O)C(c1cc(Br)ccc1F)CC(=O)N2 (stereo not given) | 44.2% | – |
| COc1ccc2nc3oc(C(=O)NCc4cccs4)cc3cc2c1 | 1.28% | – |
| COc1ccc(-c2ccc3ncc(Nc4ccnc(N5CCOCC5)c4)n3n2)cn1 | – | 4.85 µM (active) |
| CC(=O)SC1CC(=O)N(c2c(C)cccc2C)C1=O (stereo not given) | 25.1% | – |
| CN1C(=O)[C@H]2CN(Cc3ccc(C#N)cc3)C[C@H]2C1=O | 14.4% | – |
| COCc1nc2nc(-c3ccccc3)c(Nc3ccc(F)cc3)cc2n1C | -2.2% [at 43.1 µM] | – |
| CCN1CCN(c2cc(C)c3cc(NC(=O)/C=C/c4ccc(OCCC(C)C)cc4)ccc3n2)CC1 | – | 2.11 µM (active) |

| SMILES | activity change, negative = inhibition | Potency |
| --- | --- | --- |
| COc1ccc(NC(C)C(=O)Nc2cc(C(F)(F)F)ccc2N2CCOCC2)c(OC)c1 (stereo not given) | – | 0.842 µM (active) |
| Cc1cn2nc(-c3nc(C4CCCN(C(=O)c5cccc(Cl)c5)C4)no3)cc2c(=O)[nH]1 (stereo not given) | -16.5% | – |
| O=C(c1ccccc1-c1ccccc1)N1CCC(c2ncc[nH]2)CC1 | 11.4% | – |
| CSCc1noc(Cc2c(C)nn(-c3ccccc3)c2C)n1 | 35% | – |
| CC1=C[C@@H](CNCCN(C)C)[C@H](C(C)C)C[C@H]1Cc1nnc(C(C)(C)C)o1 | – | 15.3 µM (active) |
| CC(C)(C)CC(=O)Nc1ccc(S(=O)(=O)N2CCCC2)cc1 | 23.1% | – |
| COc1cc(C)ccc1OCCSc1nc2ccc(NC(=O)c3ccc(F)cc3)cc2s1 | – | 10.6 µM (active) |
| COc1ccc(OC)c(CNC(=O)C2CCN(c3ncnc4c3nc3n4CCCCC3)CC2)c1 | 0% | – |
| Cc1ccc(CCNC(=O)C2CCN(C(=O)c3cc4c(=O)[nH]c(C)cn4n3)CC2)cc1 | 7.15% | – |
| O=C(O)c1ccc(C2SCC(=O)N2Cc2ccco2)cc1 (stereo not given) | 2.49% | – |
| Cc1c(N/N=C(\C#N)C(=O)c2ccccc2)c(=O)n(-c2ccccc2)n1C | – | 6.68 µM (active) |
| O=C(c1ccccc1F)N1CCCC2(C1)NC(=O)N(Cc1cccc(Cl)c1)C2=O (stereo not given) | -0.29% | – |
| CCN(CC)CCCNC(=O)c1nn(-c2ccc(OC)c(Cl)c2)c(=O)c2c1c1ccccc1n2C | – | 10.6 µM (active) |
| Nc1cc2ccncc2c2ccccc12 | – | 0.266 µM (active) |
| COc1ccc(-c2nnc(C[C@@H]3C[C@@H](C(C)C)[C@H](CNCc4cccnc4)C=C3C)o2)cc1 | – | 6.68 µM (active) |
| CCC1CCCCN1CCCNC(=O)c1ccc2c(c1)sc1nc(-c3ccc(F)cc3)cn12 (stereo not given) | – | 1.5 µM (active) |
| O=C(NCCCN1CCCC1)c1ccc2c(c1)N(S(=O)(=O)c1ccccc1F)CC2 | – | 9.44 µM (active) |
| COc1ccc(-c2cnc3[nH]cc(CC(=O)NCc4cccnc4)c3c2)cc1OC | – | 1.53 µM (active) |
| O=C(c1ccc(-c2ncc3cnc(-c4cccc(F)c4)cn23)cc1)N1CCc2cccnc21 | -17% [at 43.1 µM] | – |
| CCOC(=O)C1(Cc2ccccc2Cl)CCNCC1 | – | 2.66 µM (active) |
| CC1CC(C)CN(C(=O)CNC(=O)c2sc3ccccc3c2Cl)C1 (stereo not given) | -21.5% | – |
| COc1ccc2nc3cc(Cl)ccc3c(Nc3cc(C(C)C)c(O)cc3C)c2c1 | – | 0.266 µM (active) |
| CC1=C(C(=O)Nc2ccc(C)cc2C)C(c2ccc(Br)cc2)n2ncc(C(=O)Nc3cccc(C)c3)c2N1 (stereo not given) | – | 3.35 µM (active) |
| CC1Cn2c(nnc2-c2cc3ccccc3cc2O)S1 (stereo not given) | – | 4.73 µM (active) |
| Cc1ccccc1Oc1nc(-c2ccccn2)nc2ccccc12 | – | 6.68 µM (active) |
